The record followed here is PubChem BioAssay.

The test in a line: binders of probe aFST on microarray, primary screen, stem cell growth factor project, biochemical, small-molecule microarray, fluorescence 635/667 (AID 1086).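 Note: score merges 667 nm fluorescence with signal-to-noise of each printed compound spot.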 As to conditions: higher = more signal.
Compound `COCCOC(=O)N1C(=O)[C@@]2(c3cc(C#CCC(C(=O)OC)C(=O)OC)ccc31)[C@H](c1ccccc1OCCO)N1[C@H](c3ccccc3)[C@H](c3ccccc3)OC(=O)[C@H]1[C@@H]2C(N)=O` yielded a composite z-score of 0.0716.

With `CC(C)NC(=O)[C@@H]1c2ccccc2C(=O)N(Cc2ccccc2Cl)[C@H]1c1ccc(CO)cc1`, the composite z-score was -0.216.

On to `COc1ccc(CCNC(=O)[C@@]2(c3ccc([N+](=O)[O-])cc3)CC(=O)N(CC34CC5CC(CC(C5)C3)C4)[C@@H]2c2ccc(CO)cc2)cc1`, for which the composite z-score is 0.298.

`COc1ccc(CCNC(=O)[C@@H]2c3ccccc3C(=O)N(Cc3ccc(OC(F)(F)F)cc3)[C@H]2c2ccc(CO)cc2)cc1` registered a composite z-score of 0.322.

Take `CCOC(=O)[C@H]1C[C@H]2O[C@@]23C[C@H]1C(=O)N1CCCC1[C@@H]3O[Si](C)(C)C(C)(C)C` (stereo partly specified): the composite z-score amounted to 0.0204.

Regarding `Cc1cc(C)cc(N2C(=O)CS(=O)(=O)C2c2cccc([N+](=O)[O-])c2)c1` (stereo unspecified), the composite z-score amounted to 1.18.

Consider `O=C(CS)NCCCCCCNC(=O)[C@H]1C[C@H]2C(=O)N3CCC[C@H]3C(=O)N2[C@H]1c1cccc(OCCO)c1`, for which the composite z-score was 0.189.

The compound `C=CC(COC(C)=O)NS(=O)(=O)c1ccc(Br)cc1` (stereo unspecified) came in with a composite z-score of 0.0296.

Consider `CCCC[C@H]1OB(O)C[C@H]2C1=C(C)C[C@H]1C(=O)N(Cc3ccccc3)C(=O)[C@H]12`, for which the composite z-score was 0.267.

As for `O=C1OCCC/C=C\[C@H]2OC34C=CCN(Cn5nnc6ccccc65)C(=O)[C@H]3N(CCCCCO)C(=O)[C@@H]4C12` (stereo partly specified), the composite z-score is -0.666.

As for `CC(C)C[C@@H]1NC(=O)[C@@H]2C[C@H](C(=O)NCCCCCC[N+](C)(C)C)[C@H](c3ccc(O)cc3)N2C1=O`, the composite z-score is 0.0819.
